# Data reported in PubChem BioAssay (Tox21).
# Inconclusive results are not listed. Where a call stands in place of a potency, no number is given. Values without a mark were called inactive. The source made the active and inactive calls. Unless noted, calls follow the shape of the dose curve; as a rule, active = well fitted curve in the direction sought with a large enough effect in the repeat runs; inconclusive = weak or mixed curves; inactive = no such curve, though single readings can be large; an effect the other way counts as inactive or inconclusive.
# Legend:
# [1] = qHTS assay to identify small molecule antagonists of the estrogen related receptor (ERR) signaling pathway from Tox21 library - cell viability counter screen (AID 1224834); also: nearly all actives have a fitted effect of over 30% in size
# Procedure, shortened: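 Cytotoxicity of test substances is gauged in the same ERR cells used for the antagonist screen, after 17.5 h of compound treatment at 37 C, by CellTiter-Fluor fluorescence measured after 30 min.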
# [2] = target: Luciferin 4-monooxygenase (Photinus pyralis) (UniProt P08659); test: qHTS assay to identify small molecule inhibitors of firefly luciferase (AID 1224835); also: series mostly up to about 120 µM; nearly all actives have a fitted effect of over 25% in size
# Luciferin 4-monooxygenase (Photinus pyralis), sequence (P08659 whole entry, looked up): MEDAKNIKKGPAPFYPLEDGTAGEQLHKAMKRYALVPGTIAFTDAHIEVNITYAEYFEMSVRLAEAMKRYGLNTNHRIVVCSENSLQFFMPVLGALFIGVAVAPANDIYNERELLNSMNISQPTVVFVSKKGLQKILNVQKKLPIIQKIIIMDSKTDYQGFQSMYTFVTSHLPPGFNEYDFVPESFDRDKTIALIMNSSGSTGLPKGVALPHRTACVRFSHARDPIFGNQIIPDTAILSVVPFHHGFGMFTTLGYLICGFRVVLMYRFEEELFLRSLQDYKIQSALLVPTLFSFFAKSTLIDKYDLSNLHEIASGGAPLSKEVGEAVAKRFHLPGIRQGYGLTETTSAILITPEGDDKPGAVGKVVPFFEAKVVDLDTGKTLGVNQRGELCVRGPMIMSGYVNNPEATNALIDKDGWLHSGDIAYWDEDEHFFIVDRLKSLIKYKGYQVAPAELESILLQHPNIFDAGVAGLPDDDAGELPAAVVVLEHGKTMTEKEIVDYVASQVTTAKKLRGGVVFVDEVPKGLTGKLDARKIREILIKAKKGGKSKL
# Procedure, shortened: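 Inhibition of purified Photinus luciferase is measured by luminescence. Substrate levels (D-luciferin, ATP) sit at their KM values. Each compound is tested in a concentration series.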
# [3] = qHTS assay to identify small molecule agonists of the constitutive androstane receptor (CAR) signaling pathway - cell viability counter screen (AID 1224836); also: series mostly up to about 92 µM; nearly all actives have a fitted effect of over 45% in size
# Procedure, shortened: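 23 h treatment, 37 C, 5% CO2. Cell line: HepG2 stably expressing hCAR with a CYP2B6-2.2kb construct. Co-treatment: PK11195, 0.75 uM final. Read-out: CellTiter-Fluor fluorescence intensity.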
# [4] = qHTS assay to identify small molecule antagonists of the constitutive androstane receptor (CAR) signaling pathway - cell viability counter screen (AID 1224837); also: series mostly up to about 92 µM; nearly all actives have a fitted effect of over 45% in size
# Procedure, shortened: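 Multiplexed cytotoxicity read-out for the CAR antagonist screen: double-stable HepG2-CYP2B6-hCAR cells co-treated with 50 nM CITCO (final) and compound over 15 concentrations, incubated 23 hr, then assessed by CellTiter-Fluor fluorescence.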
# [5] = target: Nuclear receptor subfamily 1 group I member 3 (Homo sapiens) (UniProt Q14994); test: qHTS assay to identify small molecule antagonists of the constitutive androstane receptor (CAR) signaling pathway (AID 1224838); also: nearly all actives have a fitted effect of over 40% in size
# Nuclear receptor subfamily 1 group I member 3 (Homo sapiens), sequence (Q14994 whole entry, looked up): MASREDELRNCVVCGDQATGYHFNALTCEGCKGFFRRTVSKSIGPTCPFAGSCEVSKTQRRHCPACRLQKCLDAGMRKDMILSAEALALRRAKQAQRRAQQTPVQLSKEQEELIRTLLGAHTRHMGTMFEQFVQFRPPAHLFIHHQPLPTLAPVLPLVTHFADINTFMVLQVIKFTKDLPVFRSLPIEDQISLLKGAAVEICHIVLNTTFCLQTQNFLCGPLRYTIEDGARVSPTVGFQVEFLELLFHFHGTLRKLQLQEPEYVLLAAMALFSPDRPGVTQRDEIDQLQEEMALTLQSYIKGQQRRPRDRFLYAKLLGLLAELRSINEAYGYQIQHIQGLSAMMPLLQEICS
# Procedure, shortened: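 Compounds were titrated across 15 concentrations onto HepG2 cells double-stably expressing hCAR and a CYP2B6-2.2kb reporter, together with 50 nM CITCO (final). After 24 h at 37 C, luciferase activity was measured by luminescence.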
# [6] = target: Nuclear receptor subfamily 1 group I member 3 (Homo sapiens) (UniProt Q14994); test: qHTS assay to identify small molecule agonists of the constitutive androstane receptor (CAR) signaling pathway (AID 1224839); also: nearly all actives have a fitted effect of over 15% in size; also: potency is read from the fitted curve at half-maximal effect
# Procedure, shortened: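 Compounds tested at 15 concentrations on HepG2 cells stably harbouring hCAR and CYP2B6-2.2kb reporter constructs, co-treated with PK11195 (0.75 uM final), 24 h at 37 C; luminescent reporter signal quantified.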
# [7] = qHTS assay to identify small molecule antagonists of the estrogen related receptor signaling pathway with the pleiotropic PPARgamma coactivator (PGC) from Tox21 10K library - cell viability counter screen (AID 1224840; active = well fitted cell-killing curve with a large enough effect in the repeat runs, not every such curve was filed as active; also: nearly all actives have a fitted effect of over 40% in size)
# Procedure, shortened: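 Step one, plate 2,000 PGC/ERR cells per well; step two, incubate 6 h at 37 C/5% CO2; step three, pin-transfer compounds; step four, incubate 17.5 h; step five, add CellTiter-Fluor and read fluorescence after 30 min.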
# [8] = qHTS assay to identify small molecule antagonists of the estrogen related receptor signaling pathway with the pleiotropic PPARgamma coactivator (PGC) from Tox21 10K library (AID 1224841; call rule not given here; also: series mostly up to about 92 µM; actives are mostly falling curves and most rising ones were filed inactive; nearly all actives have a fitted effect of over 50% in size)
# Procedure, shortened: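 Antagonism in this quantitative HTS is taken from loss of luciferase signal in PGC/ERR cells. Cells (2,000/well) are treated with compounds in DMSO after a 6 h settling period and read by One-Glo luminescence after 18 h.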
# [9] = qHTS assay to identify small molecule agonists of the estrogen related receptor signaling pathway with the pleiotropic PPARgamma coactivator (PGC) from Tox21 10K library (AID 1224842); also: nearly all actives have a fitted effect of over 15% in size
# Procedure, shortened: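 Luminescence from One-Glo (30 min, room temperature) measured after PGC/ERR cells had 18 h at 37 C with pinned compound (23 nL in DMSO). Cells had been seeded at 2,000 per well and pre-incubated 6 h.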
Compound,Potency [1],Potency [2],Potency [3],Potency [4],Potency [5],Potency [6],Potency [7],Potency [8],Potency [9]
COC(=O)c1ccc(CBr)cc1,inactive,inactive,inactive,inactive,inactive,31 µM (active),inactive,–,–
CCN(CCO)CCO,inactive,inactive,inactive,inactive,inactive,inactive,inactive,–,–
[P]#[In],inactive,inactive,inactive,inactive,inactive,inactive,inactive,inactive,inactive
ClCCN1CCCC1,inactive,inactive,inactive,inactive,inactive,inactive,inactive,–,–
C[C@@H](N)[C@@H](O)c1ccccc1,inactive,inactive,inactive,inactive,inactive,inactive,inactive,–,–
CC(Cc1ccccc1)NCCCCl (stereo not drawn),inactive,inactive,inactive,inactive,inactive,inactive,inactive,–,–
O=CCCl,inactive,inactive,inactive,inactive,inactive,inactive,inactive,–,–
BrCC1CO1 (stereo not drawn),inactive,inactive,inactive,inactive,inactive,inactive,inactive,–,–
CN(C)C1CCCCC1,inactive,inactive,inactive,inactive,inactive,inactive,inactive,inactive,inactive
CC(Cl)(Cl)Cl,inactive,inactive,inactive,inactive,inactive,inactive,–,inactive,inactive
COc1ccccc1OC,inactive,inactive,inactive,inactive,inactive,inactive,inactive,inactive,inactive
ClCCCCl,inactive,inactive,inactive,inactive,inactive,inactive,inactive,–,–
CN1C(=O)COc2c(C(=O)NC3CN4CCC3CC4)cc(Cl)cc21 (stereo not drawn),inactive,inactive,inactive,inactive,inactive,inactive,inactive,–,–
COC(=O)c1ccccc1CS(=O)(=O)NC(=O)Nc1nc(OC)cc(OC)n1,inactive,inactive,inactive,inactive,inactive,inactive,inactive,inactive,inactive
O=C(O)C(Cl)Br (stereo not drawn),inactive,inactive,inactive,–,inactive,inactive,–,–,–
CCOC(=O)C(Cl)Cc1cc(-n2nc(C)n(C(F)F)c2=O)c(F)cc1Cl (stereo not drawn),inactive,inactive,inactive,inactive,inactive,–,inactive,–,–
CCCCCCCCSC(=O)Oc1cc(Cl)nnc1-c1ccccc1,inactive,inactive,inactive,inactive,–,–,inactive,–,–
CNC(=O)Oc1ccccc1C(C)C,inactive,inactive,inactive,inactive,inactive,–,inactive,inactive,inactive
Oc1ccc2c3c1O[C@H]1[C@@H](O)C=C[C@H]4[C@@H](C2)NCC[C@@]341,inactive,inactive,inactive,inactive,–,–,–,–,inactive
O=c1[nH]c2ccccc2o1,inactive,inactive,inactive,inactive,inactive,inactive,–,–,inactive
CCOc1cc(OP(=S)(OC)OC)nc(CC)n1,inactive,inactive,inactive,inactive,–,–,inactive,–,–
CCCOC(=O)Cc1ccc(OCC(=O)N(CC)CC)c(OC)c1,inactive,inactive,inactive,inactive,–,–,inactive,–,–
CCOC(=O)NC(C)(C)Cc1ccc(Cl)cc1,inactive,inactive,inactive,inactive,inactive,–,inactive,–,–
CCCOc1nn(C(=O)NS(=O)(=O)c2ccccc2C(=O)OC)c(=O)n1C,inactive,inactive,inactive,–,inactive,inactive,–,–,–
Clc1ccc(C(Cl)(Cl)Cl)cn1,inactive,inactive,inactive,inactive,–,–,inactive,–,–
COC(=O)[C@@H](N)CCCN/C(N)=N/[N+](=O)[O-],inactive,inactive,inactive,inactive,–,–,inactive,–,–
CC(C)(C)C(=O)C(Cl)Cl,inactive,inactive,inactive,inactive,inactive,–,inactive,–,–
CN(C)CCc1c[nH]c2cccc(OP(=O)(O)O)c12,inactive,inactive,inactive,inactive,–,–,inactive,–,–
CC(C)N(Cc1ccccc1)C(=O)C(C)(C)C,inactive,inactive,inactive,inactive,inactive,–,inactive,–,–
C=CC(=O)OCCN(C)C,inactive,inactive,inactive,inactive,–,–,inactive,inactive,inactive
